The results in this text go back to PubChem BioAssay (Tox21).

The structures appear in SMILES notation. Inconclusive results are not listed. Calls of active or inactive are those of the source. Unless noted, the call rests on the fitted dose curve; in most records, active means well fitted curve in the direction sought with a large enough effect in the repeat runs; inconclusive means weak or mixed curves; inactive means no such curve, though single readings can be large; an effect the other way counts as inactive or inconclusive.

Test [1] can be described thus: qHTS assay for small molecules that induce genotoxicity in human embryonic kidney cells expressing luciferase-tagged ATAD5 (AID 651632). Further: nearly all actives have a fitted effect of over 15% in size. To be noted: HEK293T ATAD5-luciferase induction, 16 h; series mostly up to 83.3 µM. A digest of the protocol:
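Quantitative HTS in HEK293T expressing luciferase-tagged ATAD5, whose levels rise upon DNA damage. Exposure ran 16 hr at 37C and 5% CO2, with luminescence read 30 min after Amplite addition at room temperature.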
Background: In qHTS, concentration-response curves come from the screen itself.

Test [2] can be described thus: qHTS assay for small molecules that induce genotoxicity in human embryonic kidney cells expressing luciferase-tagged ATAD5 - cell viability (AID 651634; calls by dose curve; further: nearly all actives have a fitted effect of over 25% in size; further: potency means the concentration at half of the fitted maximal effect). As to conditions: HEK293T ATAD5-luc cells viability, CellTiter-Fluor, 15.5 h; series mostly up to 83.3 µM. The essentials: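 After 15.5 hr incubation with compound at 37C, 5% CO2, HEK293T ATAD5-luciferase cells received CellTiter-Fluor reagent; fluorescence intensity was quantified following 30 min at 37C.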

Test [3] in a line: qHTS assay for small molecule disruptors of the mitochondrial membrane potential - cell viability (AID 720634; calls by dose curve; further: nearly all actives have a fitted effect of over 20% in size; further: potency means the concentration at half of the fitted maximal effect). To be noted: HepG2 viability, ATP luminescence (CellTiter-Glo), 1 h; series mostly up to 83.2 µM. The essentials: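 ATP-based luminescent viability readout (CellTiter-Glo, 30 min, room temperature) in HepG2 cells multiplexed with the m-MPI membrane potential dye; compound exposure lasted 1 hr at 37 C.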

Test [4] is described as follows: qHTS assay to test for compound auto fluorescence at 590 nm (red) in HepG2 cells (AID 720674). To be noted: HepG2 autofluorescence, red 540/590 nm, 1 h; series mostly up to 46 µM. The essentials: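 Fluorescence at 590 nm emission following 540 nm excitation was recorded from HepG2 wells one hour after compound transfer, with DMSO-only wells as vehicle and Rose Bengal sodium equivalency as the scale.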

Test [5] can be described thus: qHTS assay to test for compound auto fluorescence at 535 nm (green) in HepG2 cells (AID 720675). Further: potency means the concentration at half of the fitted maximal effect. As to conditions: green autofluorescence 485/535 nm, 1 h; series mostly up to 46 µM.
A short description of test [6]: qHTS assay to test for compound auto fluorescence at 460 nm (blue) in HEK293 cells (AID 720678). As to conditions: blue autofluorescence 405/460 nm; series mostly up to 46 µM. A digest of the protocol: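 HEK293, 2,000 cells/well, 10% dialyzed FBS; attach 4-5 hr 37C; pin compound or DMSO; o/n 37C/5% CO2; fluorescence 405/460 nm; triamterene-equivalent units.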
A short description of test [7]: qHTS assay to test for compound auto fluorescence at 590 nm (red) in HEK293 cells (AID 720679). To be noted: red autofluorescence 540/590 nm; series mostly up to 46 µM. The essentials:
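Intensity at 540nm excitation and 590nm emission is reported as Rose Bengal sodium-equivalent autofluorescence. Measurements followed overnight exposure (37C, 5% CO2) of HEK293 cells, 2,000 per well, to 23 nL compound.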

Test [8] is described as follows: qHTS assay for small molecule disruptors of the mitochondrial membrane potential (AID 720635). Further: potency means the concentration at half of the fitted maximal effect. As to conditions: HepG2 mitochondrial membrane potential, Mito-MPS dye ratio; series mostly up to 83.2 µM. The essentials: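 HepG2 cells exposed to compound 1 hr at 37C, then Mito-MPS dye 30 min. Ratio read of aggregate (540/590 nm) versus monomer (490/535 nm) fluorescence.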

The nature of test [9]: qHTS assay for small molecule agonists of the p53 signaling pathway - cell viability (AID 651633; calls by dose curve; further: nearly all actives have a fitted effect of over 30% in size; further: potency means the concentration at half of the fitted maximal effect). As to conditions: p53RE-bla HCT-116 viability, ATP luminescence, 16 h; series mostly up to 83.3 µM. The essentials:
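p53RE-bla cells were treated with compound for 16 hours at 37 C. Cytotoxicity was then measured as CellTiter-Glo luminescence after 30 min at room temperature.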

Consider `CN1CCN(CCCN2c3ccccc3Sc3ccccc32)CC1`, for which the Potency entry in test [1], in test [2], in [3], in test [4], in test [5] and in test [6] was “inactive” throughout. Besides, the Potency entry in test [7] was “inactive”.

For `CC1CCCC1`, the Potency result in [4], in [5], in test [6] and in test [7] was “inactive” throughout.

`CCN(CC)CCOc1ccc(-c2nc3cc(Cl)ccc3s2)cc1`: the Potency entry in test [1], in [2], in test [3], in [4], in test [5] and in test [6] was “inactive” throughout. Moreover, the Potency result in test [7] was “inactive”.

On to `C#C[C@]1(O)CC[C@H]2[C@@H]3CCC4=C(CCC(=O)C4)[C@H]3CC[C@@]21C`, for which the Potency result in test [1], in [2], in test [3], in [4], in test [5] and in test [6] was “inactive” throughout. In addition, the Potency result in test [7] was “inactive”.

Take `O=C1CSC2(CCN(CCCN3c4ccccc4Sc4ccc(Cl)cc43)CC2)N1`: the Potency result in test [1], in test [3], in test [4], in test [5], in [6] and in test [7] was “inactive” in each case.

Consider `CC(C)(C)NC(=O)[C@H]1CC[C@H]2[C@@H]3CC=C4C=C(C(=O)O)CC[C@]4(C)[C@H]3CC[C@]12C`, for which the Potency result in test [1], in test [2], in test [3], in test [4], in [5] and in test [6] was “inactive” in each case. In addition, the Potency entry in [7] is “inactive”.

Take `CCCCCCCC(=O)CC[C@@H]1[C@@H](C/C=C\CCCC(=O)OC(C)C)[C@@H](O)C[C@H]1O`: the Potency entry in [1], in test [4], in test [5], in test [6] and in test [7] was “inactive” each time. Besides, the Potency in test [3] and in test [8] was 26.6 µM (active) in each case.

For the compound `CN1CCN(CCC=C2c3ccccc3Sc3ccc(S(=O)(=O)N(C)C)cc32)CC1`, the Potency in [2] is 29.8 µM (active). Moreover, the Potency result in test [4], in test [5], in test [6] and in test [7] was “inactive” throughout.

For `Cc1cc2nc3c(=O)[nH]c(=O)nc-3n(C[C@H](O)[C@H](O)[C@H](O)COP(=O)(O)OP(=O)(O)OC[C@H]3O[C@@H](n4cnc5c(N)ncnc54)[C@H](O)[C@@H]3O)c2cc1C`, the Potency entry in [9], in [3], in [4], in [6] and in [7] was “inactive” throughout. In addition, the Potency in [5] was 14.1 µM (active).

For `COc1ccc(C[C@@H](C)NC[C@H](O)c2ccc(O)c(NC=O)c2)cc1`, the Potency entry in [3], in [4], in [5], in [6] and in test [7] was “inactive” throughout.

For the compound `CCC(=O)NS(=O)(=O)c1ccc(-c2c(-c3ccccc3)noc2C)cc1`, the Potency entry in [1], in test [2], in [3], in test [4], in test [5] and in test [6] was “inactive” in each case. For the same compound, the Potency result in [7] is “inactive”.

Consider `CC[C@@]1(O)C[C@H](O[C@H]2C[C@H](N(C)C)[C@H](O[C@H]3C[C@H](O)[C@H](O[C@H]4CCC(=O)[C@H](C)O4)[C@H](C)O3)[C@H](C)O2)c2c(cc3c(c2O)C(=O)c2c(O)cccc2C3=O)[C@H]1C(=O)OC`, for which the Potency result in test [9], in test [3], in [4], in test [5], in [6] and in [7] was “inactive” each time. The Potency was 15 µM (active) in test [2] and 1.68 µM (active) in test [8].

For `CCC(=O)c1ccc2c(c1)N(CCCN1CCN(CCO)CC1)c1ccccc1S2`, the Potency result in [1], in test [3], in [4], in test [5], in test [6] and in test [7] was “inactive” each time. Moreover, the Potency in [2] was 26.6 µM (active).

With `CC(C)(C)c1ccc(CN2CCN(C(c3ccccc3)c3ccc(Cl)cc3)CC2)cc1` (stereo unspecified), the Potency entry in test [1], in [3], in test [4], in test [5], in [6] and in [7] was “inactive” each time.

In the case of `CC(=O)Nc1ccc(NC(=S)NC(=O)c2ccc(C(C)(C)C)cc2)cc1`, the Potency result in test [2], in test [3], in test [4], in test [5], in test [6] and in test [7] was “inactive” each time. For the same compound, in test [8], the Potency is 2.11 µM (active).

In the case of `CC(C)[C@@H](C)/C=C/[C@@H](C)[C@H]1CC[C@H]2/C(=C/C=C3\C[C@@H](O)CC[C@@H]3C)CCC[C@]12C`, the Potency entry in test [1], in test [3], in test [4], in [5], in test [6] and in test [7] was “inactive” in each case.

Consider `Cc1cccc(C)c1Nc1ncccc1C(=O)O`, for which the Potency result in test [9], in test [2], in test [3], in test [4], in [5] and in [6] was “inactive” in each case. Moreover, the Potency entry in test [7] was “inactive”. Also, in [8], the Potency was 23.7 µM (active).

As to `OCC(O)CO`, the Potency entry in test [5], in test [6] and in test [7] was “inactive” throughout.

Turning to `COc1ccc(C[C@H](C)NC[C@@H](O)c2ccc(O)c(NC=O)c2)cc1`, the Potency entry in test [3], in [4], in test [5], in test [6] and in test [7] was “inactive” each time.

Regarding `CC1(C)S[C@@H]2[C@H](NC(=O)C3(N)CCCCC3)C(=O)N2[C@H]1C(=O)O`, the Potency entry in test [2], in test [3], in [4], in test [5], in test [6] and in test [7] was “inactive” throughout.

Consider `CO[C@@H]1[C@@H](O[C@@H]2O[C@H](C)[C@@H](O[C@H]3C[C@@](C)(O)[C@@H](OC(=O)CC(C)C)[C@H](C)O3)[C@H](N(C)C)[C@H]2O)[C@@H](CC=O)C[C@@H](C)C(=O)/C=C/C2OC2C[C@@H](C)OC(=O)C[C@H]1OC(C)=O` (stereo partly specified), for which the Potency entry in [9], in test [3], in [4], in [5], in test [6] and in test [7] was “inactive” in each case.

In the case of `Nc1nc(=O)n([C@@H]2CS[C@H](CO)O2)cc1F`, the Potency entry in [9], in test [2], in test [3], in [8], in [4] and in test [5] was “inactive” in each case. The Potency entry in test [6] and in [7] was “inactive” each time.

For `CCCCC/C=C\C/C=C\C/C=C\CCCCC(=O)O`, the Potency result in test [9], in test [2], in test [3], in [4], in test [5] and in [6] was “inactive” in each case. In test [7], the Potency result is “inactive”.

Take `O=S(=O)(O)c1cc(O)c2c(N=Nc3ccc(Nc4ccccc4)c4c(S(=O)(=O)O)cccc34)cc(S(=O)(=O)O)cc2c1`: the Potency entry in [1], in [3], in test [4], in test [5], in test [6] and in [7] was “inactive” throughout.

Take `CCCCC(C)(O)C/C=C/[C@H]1[C@H](O)CC(=O)[C@@H]1CCCCCCC(=O)OC` (stereo partly specified): the Potency entry in [9], in test [2], in test [3], in test [4], in test [5] and in test [6] was “inactive” throughout. Further, in test [7], the Potency result is “inactive”.

In the case of `C=C1C(=O)O[C@H]2[C@H]1CC/C(C)=C\CC[C@@]1(C)O[C@@H]21`, in [9], the Potency was 29.8 µM (active). For the same compound, the Potency result in test [3], in test [4], in test [5], in test [6] and in test [7] was “inactive” each time.

Turning to `O=C1NCCN1c1ncc([N+](=O)[O-])s1`, the Potency result in test [1], in test [2], in [3], in test [4], in test [5] and in [6] was “inactive” each time. Also, the Potency entry in test [7] was “inactive”.

Take `[O]=[Bi][O][Bi]=[O]`: the Potency entry in [9], in test [2], in [3], in test [8], in test [4] and in test [5] was “inactive” throughout. For the same compound, the Potency result in test [6] and in test [7] was “inactive” each time.

Consider `CC(=C\c1ccccc1)/C=C1/SC(=S)N(CC(=O)O)C1=O`, for which the Potency entry in [9], in [3], in test [4], in [5], in [6] and in [7] was “inactive” in each case. The Potency in test [2] is 21.1 µM (active).
